Data from PubChem BioAssay AID1159580 (chemical genetic matrix, 2015).
Several values for one entry are separate records, joined by “and”; a condition that tells them apart may be missing. Equal values may be shown once. Hit rate of the full screen: of about 5,500 compounds, about 2,000 (36%) were called active. Inconclusive results (about 18%) are left out. Some of the results follow. Values without a mark were called inactive. Rule as the data show it: active = normalized growth mostly below about 0.91 (no sharp cut-off); inconclusive = no clear call, values can overlap the other calls; inactive = mostly above about 0.92.

Assay: chemical genetic growth profiling, strain panel (AID 1159580);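 also: tested at 20 µM; growth read once vehicle control cultures reached saturation at 30 °C; 1 = growth at the plate median or of vehicle wells; lower values mean less growth of the strain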
Conditions: growth OD
[1] = S. cerevisiae deletion strains, locus YBR229C, strain ROT2, hits give low values
[2] = S. cerevisiae deletion strains, locus YDL101C, strain DUN1, hits give low values
[3] = S. cerevisiae deletion strains, locus YDR150W, strain NUM1, hits give low values
[4] = S. cerevisiae deletion strains, locus YEL061C, strain CIN8, hits give low values
[5] = S. cerevisiae deletion strains, locus YGR078C, strain PAC10, hits give low values
[6] = S. cerevisiae deletion strains, locus YHR030C, strain SLT2, hits give low values
[7] = S. cerevisiae deletion strains, locus YJR043C, strain POL32, hits give low values
[8] = S. cerevisiae deletion strains, locus YJR075W, strain HOC1, hits give low values
[9] = S. cerevisiae deletion strains, locus YLR039C, strain RIC1, hits give low values
[10] = S. cerevisiae deletion strains, locus YLR262C, strain YPT6, hits give low values
[11] = S. cerevisiae deletion strains, locus YMR307W, strain GAS1, hits give low values
[12] = S. cerevisiae deletion strains, locus YNL153C, strain GIM3, hits give low values
[13] = S. cerevisiae deletion strains, locus YPL055C, strain LGE1, hits give low values
[14] = S. cerevisiae deletion strains, locus YPL241C, strain CIN2, hits give low values
[15] = S. cerevisiae strains, strain wild type, hits give low values

O=c1ccn([C@@H]2O[C@H](COP(=O)(O)OP(=O)(O)OP(=O)(O)O)[C@@H](O)[C@H]2O)c(=O)[nH]1
normalized growth (S. cerevisiae deletion strains, locus YBR021W, strain FUR4, hits give low values): 1.06 | normalized growth [1]: 1.02 | normalized growth (S. cerevisiae deletion strains, locus YCL029C, strain bik1, hits give low values): 0.999 | normalized growth (S. cerevisiae deletion strains, locus YDL035C, strain GPR1, hits give low values): 1.02 | normalized growth (S. cerevisiae deletion strains, locus YDL074C, strain BRE1, hits give low values): 1.04 | normalized growth [2]: 1.02 | normalized growth (S. cerevisiae deletion strains, locus YDL185W, strain tfp1, hits give low values): 0.974 | normalized growth (S. cerevisiae deletion strains, locus YDL192W, strain arf1, hits give low values): 0.991 | normalized growth (S. cerevisiae deletion strains, locus YDR101C, strain arx1, hits give low values): 1.03 | normalized growth [3]: 1.02 | normalized growth (S. cerevisiae deletion strains, locus YDR162C, strain NBP2, hits give low values): 1.01 | normalized growth (S. cerevisiae deletion strains, locus YDR318W, strain mcm21, hits give low values): 1 | normalized growth (S. cerevisiae deletion strains, locus YDR388W, hits give low values): 0.988 | normalized growth (S. cerevisiae deletion strains, locus YDR502C, strain sam2, hits give low values): 0.993 | normalized growth [4]: 1.01 | normalized growth (S. cerevisiae deletion strains, locus YER110C, hits give low values): 0.954 | normalized growth (S. cerevisiae deletion strains, locus YER155C, strain BEM2, hits give low values): 1.02 | normalized growth (S. cerevisiae deletion strains, locus YER167W, strain BCK2, hits give low values): 1.02 | normalized growth (S. cerevisiae deletion strains, locus YGL078C, strain dbp3, hits give low values): 0.984 | normalized growth (S. cerevisiae deletion strains, locus YGL086W, strain mad1, hits give low values): 0.996 | normalized growth (S. cerevisiae deletion strains, locus YGL248W, strain PDE1, hits give low values): 1.02 | normalized growth [5]: 1.02 | normalized growth (S. cerevisiae deletion strains, locus YGR135W, strain pre9, hits give low values): 0.946 | normalized growth (S. cerevisiae deletion strains, locus YGR252W, strain gcn5, hits give low values): 0.975 | normalized growth [6]: 1.01 and 1.04 | normalized growth (S. cerevisiae deletion strains, locus YHR079C, strain IRE1 (second series), hits give low values): 1 | normalized growth (S. cerevisiae deletion strains, locus YHR079C, strain IRE1, hits give low values): 1.04 | normalized growth (S. cerevisiae deletion strains, locus YHR094C, strain hxt1, hits give low values): 0.996 | normalized growth (S. cerevisiae deletion strains, locus YHR129C, strain ARP1, hits give low values): 1.02 | normalized growth (S. cerevisiae deletion strains, locus YHR200W, strain rpn10, hits give low values): 1 | normalized growth (S. cerevisiae deletion strains, locus YIL066C, strain RNR3, hits give low values): 1.03 | normalized growth (S. cerevisiae deletion strains, locus YIL073C, strain SPO22, hits give low values): 0.962 | normalized growth (S. cerevisiae deletion strains, locus YIL125W, strain kgd1, hits give low values): 1.01 | normalized growth (S. cerevisiae deletion strains, locus YIR030C, strain dcg1, hits give low values): 0.996 | normalized growth (S. cerevisiae deletion strains, locus YJL095W, strain BCK1, hits give low values): 1.04 | normalized growth (S. cerevisiae deletion strains, locus YJL134W, strain LCB3, hits give low values): 1.01 | normalized growth (S. cerevisiae deletion strains, locus YJL168C, strain set2, hits give low values): 0.98 | normalized growth (S. cerevisiae deletion strains, locus YJL187C, strain SWE1 (second series), hits give low values): 1.03 | normalized growth [7]: 1.04 | normalized growth (S. cerevisiae deletion strains, locus YJR066W, strain TOR1, hits give low values): 1.01 | normalized growth [8]: 1 | normalized growth (S. cerevisiae deletion strains, locus YKL009W, strain mrt4, hits give low values): 0.979 | normalized growth (S. cerevisiae deletion strains, locus YKL068W, hits give low values): 1.02 | normalized growth (S. cerevisiae deletion strains, locus YKL085W, strain MDH1 (second series), hits give low values): 1.01 | normalized growth (S. cerevisiae deletion strains, locus YKL085W, strain MDH1, hits give low values): 1.01 | normalized growth (S. cerevisiae deletion strains, locus YKR001C, strain vps1, hits give low values): 0.99 | normalized growth [9]: 1.04 | normalized growth (S. cerevisiae deletion strains, locus YLR058C, strain SHM2, hits give low values): 1.01 | normalized growth (S. cerevisiae deletion strains, locus YLR102C, strain apc9, hits give low values): 1 | normalized growth (S. cerevisiae deletion strains, locus YLR113W, strain HOG1, hits give low values): 1.05 | normalized growth [10]: 1.03 | normalized growth (S. cerevisiae deletion strains, locus YLR268W, strain sec22, hits give low values): 0.988 | normalized growth (S. cerevisiae deletion strains, locus YLR330W, strain CHS5, hits give low values): 1.01 | normalized growth (S. cerevisiae deletion strains, locus YLR342W, strain FKS1 (second series), hits give low values): 1.03 | normalized growth (S. cerevisiae deletion strains, locus YLR371W, strain rom2, hits give low values): 0.998 | normalized growth (S. cerevisiae deletion strains, locus YLR418C, strain cdc73, hits give low values): 0.976 | normalized growth (S. cerevisiae deletion strains, locus YML016C, strain PPZ1, hits give low values): 1.01 | normalized growth (S. cerevisiae deletion strains, locus YML032C, strain rad52, hits give low values): 0.972 | normalized growth (S. cerevisiae deletion strains, locus YML124C, strain tub3, hits give low values): 0.995 | normalized growth (S. cerevisiae deletion strains, locus YMR078C, strain ctf18, hits give low values): 1 | normalized growth (S. cerevisiae deletion strains, locus YMR223W, strain ubp8, hits give low values): 0.977 | normalized growth [11]: 0.976 | normalized growth (S. cerevisiae deletion strains, locus YNL067W, strain RPL9B, hits give low values): 1.04 | normalized growth [12]: 1.04 | normalized growth (S. cerevisiae deletion strains, locus YNL183C, strain NPR1, hits give low values): 1.04 | normalized growth (S. cerevisiae deletion strains, locus YNL233W, strain BNI4, hits give low values): 1.04 | normalized growth (S. cerevisiae deletion strains, locus YNL250W, strain rad50, hits give low values): 0.989 | normalized growth (S. cerevisiae deletion strains, locus YNL271C, strain bni1, hits give low values): 0.998 | normalized growth (S. cerevisiae deletion strains, locus YNL298W, strain CLA4, hits give low values): 0.98 | normalized growth (S. cerevisiae deletion strains, locus YNL307C, strain MCK1, hits give low values): 0.994 | normalized growth (S. cerevisiae deletion strains, locus YNR052C, strain pop2, hits give low values): 0.995 | normalized growth (S. cerevisiae deletion strains, locus YOL012C, strain htz1): 0.439 | normalized growth (S. cerevisiae deletion strains, locus YOL147C, strain pex11, hits give low values): 0.99 | normalized growth (S. cerevisiae deletion strains, locus YOR061W, strain CKA2, hits give low values): 1.01 | normalized growth (S. cerevisiae deletion strains, locus YOR069W, strain VPS5, hits give low values): 1.01 | normalized growth (S. cerevisiae deletion strains, locus YOR136W, strain idh2, hits give low values): 0.997 | normalized growth (S. cerevisiae deletion strains, locus YOR144C, strain elg1, hits give low values): 0.992 | normalized growth (S. cerevisiae deletion strains, locus YOR184W, strain ser1, hits give low values): 0.965 | normalized growth (S. cerevisiae deletion strains, locus YOR231W, strain MKK1, hits give low values): 1.07 | normalized growth (S. cerevisiae deletion strains, locus YOR316C, strain cot1, hits give low values): 1 | normalized growth [13]: 1.04 | normalized growth [14]: 0.998 | normalized growth (S. cerevisiae deletion strains, locus YPL256C, strain CLN2, hits give low values): 1.03 | normalized growth (S. cerevisiae deletion strains, locus YPR119W, strain clb2, hits give low values): 1 | normalized growth (S. cerevisiae deletion strains, locus YPR141C, strain kar3, hits give low values): 1.01 | normalized growth (S. cerevisiae deletion strains, locus YPR163C, strain tif3, hits give low values): 1.02 | normalized growth (S. cerevisiae deletion strains, locus YPR167C, strain met16, hits give low values): 1 | normalized growth (S. cerevisiae deletion strains, strain wtn01, hits give low values): 0.977 | normalized growth [15]: 1.01

CSc1nc2ccc(NC(=O)c3c(-c4ccccc4)noc3C)cc2s1
normalized growth (S. cerevisiae deletion strains, locus YAL013W, strain DEP1, hits give low values): 0.971 | normalized growth [1]: 1.01 | normalized growth (S. cerevisiae deletion strains, locus YCL061C, strain MRC1, hits give low values): 0.99 | normalized growth [2]: 1.01 | normalized growth (S. cerevisiae deletion strains, locus YDL134C, strain PPH21, hits give low values): 1 | normalized growth [3]: 0.896 | normalized growth [4]: 1 | normalized growth [5]: 0.984 | normalized growth [6]: 0.897 | normalized growth (S. cerevisiae deletion strains, locus YHR087W, strain rtc3, hits give low values): 1 | normalized growth (S. cerevisiae deletion strains, locus YJL187C, strain SWE1, hits give low values): 1 | normalized growth [7]: 0.999 | normalized growth [8]: 1 | normalized growth [9]: 0.888 | normalized growth (S. cerevisiae deletion strains, locus YLR058C, strain SHM2 (second series), hits give low values): 0.996 | normalized growth (S. cerevisiae deletion strains, locus YLR085C, strain ARP6, hits give low values): 0.85 | normalized growth [10]: 0.787 (active) | normalized growth (S. cerevisiae deletion strains, locus YML094W, strain GIM5, hits give low values): 0.974 | normalized growth (S. cerevisiae deletion strains, locus YMR219W, strain ESC1, hits give low values): 1 | normalized growth (S. cerevisiae deletion strains, locus YMR263W, strain SAP30, hits give low values): 0.945 | normalized growth [11]: 0.961 | normalized growth (S. cerevisiae deletion strains, locus YNL128W, strain TEP1, hits give low values): 1 | normalized growth [12]: 1.01 | normalized growth (S. cerevisiae deletion strains, locus YNL298W, strain CLA4 (second series), hits give low values): 1 | normalized growth (S. cerevisiae deletion strains, locus YNL322C, strain KRE1, hits give low values): 0.998 | normalized growth (S. cerevisiae deletion strains, locus YNR030W, strain Alg12, hits give low values): 1 | normalized growth [13]: 0.926 | normalized growth [14]: 1 | normalized growth (S. cerevisiae deletion strains, locus YPR135W, strain CTF4, hits give low values): 0.921 | normalized growth [15]: 1.01
